From the supplement of paper PMC11732987, “Enantioselective OTUD7B fragment discovery through chemoproteomics screening and high-throughput optimisation” (Communications Chemistry, 2025)

Tests used:
Assay in all cases: log2 ratio of Biotin-Ahx-Ub-VS probe labelling (fragment/DMSO); higher = less target engagement (more negative = stronger competition), active = hit call of the paper (q ≤ 0.05, log2 ratio ≤ -1)
Conditions in all cases: compound concentration: 200 uM; treatment time: 3 h
USP34 = USP34 (UniProt Q70CQ2)
USP34, sequence (Q70CQ2 whole entry, the tested form may be a part): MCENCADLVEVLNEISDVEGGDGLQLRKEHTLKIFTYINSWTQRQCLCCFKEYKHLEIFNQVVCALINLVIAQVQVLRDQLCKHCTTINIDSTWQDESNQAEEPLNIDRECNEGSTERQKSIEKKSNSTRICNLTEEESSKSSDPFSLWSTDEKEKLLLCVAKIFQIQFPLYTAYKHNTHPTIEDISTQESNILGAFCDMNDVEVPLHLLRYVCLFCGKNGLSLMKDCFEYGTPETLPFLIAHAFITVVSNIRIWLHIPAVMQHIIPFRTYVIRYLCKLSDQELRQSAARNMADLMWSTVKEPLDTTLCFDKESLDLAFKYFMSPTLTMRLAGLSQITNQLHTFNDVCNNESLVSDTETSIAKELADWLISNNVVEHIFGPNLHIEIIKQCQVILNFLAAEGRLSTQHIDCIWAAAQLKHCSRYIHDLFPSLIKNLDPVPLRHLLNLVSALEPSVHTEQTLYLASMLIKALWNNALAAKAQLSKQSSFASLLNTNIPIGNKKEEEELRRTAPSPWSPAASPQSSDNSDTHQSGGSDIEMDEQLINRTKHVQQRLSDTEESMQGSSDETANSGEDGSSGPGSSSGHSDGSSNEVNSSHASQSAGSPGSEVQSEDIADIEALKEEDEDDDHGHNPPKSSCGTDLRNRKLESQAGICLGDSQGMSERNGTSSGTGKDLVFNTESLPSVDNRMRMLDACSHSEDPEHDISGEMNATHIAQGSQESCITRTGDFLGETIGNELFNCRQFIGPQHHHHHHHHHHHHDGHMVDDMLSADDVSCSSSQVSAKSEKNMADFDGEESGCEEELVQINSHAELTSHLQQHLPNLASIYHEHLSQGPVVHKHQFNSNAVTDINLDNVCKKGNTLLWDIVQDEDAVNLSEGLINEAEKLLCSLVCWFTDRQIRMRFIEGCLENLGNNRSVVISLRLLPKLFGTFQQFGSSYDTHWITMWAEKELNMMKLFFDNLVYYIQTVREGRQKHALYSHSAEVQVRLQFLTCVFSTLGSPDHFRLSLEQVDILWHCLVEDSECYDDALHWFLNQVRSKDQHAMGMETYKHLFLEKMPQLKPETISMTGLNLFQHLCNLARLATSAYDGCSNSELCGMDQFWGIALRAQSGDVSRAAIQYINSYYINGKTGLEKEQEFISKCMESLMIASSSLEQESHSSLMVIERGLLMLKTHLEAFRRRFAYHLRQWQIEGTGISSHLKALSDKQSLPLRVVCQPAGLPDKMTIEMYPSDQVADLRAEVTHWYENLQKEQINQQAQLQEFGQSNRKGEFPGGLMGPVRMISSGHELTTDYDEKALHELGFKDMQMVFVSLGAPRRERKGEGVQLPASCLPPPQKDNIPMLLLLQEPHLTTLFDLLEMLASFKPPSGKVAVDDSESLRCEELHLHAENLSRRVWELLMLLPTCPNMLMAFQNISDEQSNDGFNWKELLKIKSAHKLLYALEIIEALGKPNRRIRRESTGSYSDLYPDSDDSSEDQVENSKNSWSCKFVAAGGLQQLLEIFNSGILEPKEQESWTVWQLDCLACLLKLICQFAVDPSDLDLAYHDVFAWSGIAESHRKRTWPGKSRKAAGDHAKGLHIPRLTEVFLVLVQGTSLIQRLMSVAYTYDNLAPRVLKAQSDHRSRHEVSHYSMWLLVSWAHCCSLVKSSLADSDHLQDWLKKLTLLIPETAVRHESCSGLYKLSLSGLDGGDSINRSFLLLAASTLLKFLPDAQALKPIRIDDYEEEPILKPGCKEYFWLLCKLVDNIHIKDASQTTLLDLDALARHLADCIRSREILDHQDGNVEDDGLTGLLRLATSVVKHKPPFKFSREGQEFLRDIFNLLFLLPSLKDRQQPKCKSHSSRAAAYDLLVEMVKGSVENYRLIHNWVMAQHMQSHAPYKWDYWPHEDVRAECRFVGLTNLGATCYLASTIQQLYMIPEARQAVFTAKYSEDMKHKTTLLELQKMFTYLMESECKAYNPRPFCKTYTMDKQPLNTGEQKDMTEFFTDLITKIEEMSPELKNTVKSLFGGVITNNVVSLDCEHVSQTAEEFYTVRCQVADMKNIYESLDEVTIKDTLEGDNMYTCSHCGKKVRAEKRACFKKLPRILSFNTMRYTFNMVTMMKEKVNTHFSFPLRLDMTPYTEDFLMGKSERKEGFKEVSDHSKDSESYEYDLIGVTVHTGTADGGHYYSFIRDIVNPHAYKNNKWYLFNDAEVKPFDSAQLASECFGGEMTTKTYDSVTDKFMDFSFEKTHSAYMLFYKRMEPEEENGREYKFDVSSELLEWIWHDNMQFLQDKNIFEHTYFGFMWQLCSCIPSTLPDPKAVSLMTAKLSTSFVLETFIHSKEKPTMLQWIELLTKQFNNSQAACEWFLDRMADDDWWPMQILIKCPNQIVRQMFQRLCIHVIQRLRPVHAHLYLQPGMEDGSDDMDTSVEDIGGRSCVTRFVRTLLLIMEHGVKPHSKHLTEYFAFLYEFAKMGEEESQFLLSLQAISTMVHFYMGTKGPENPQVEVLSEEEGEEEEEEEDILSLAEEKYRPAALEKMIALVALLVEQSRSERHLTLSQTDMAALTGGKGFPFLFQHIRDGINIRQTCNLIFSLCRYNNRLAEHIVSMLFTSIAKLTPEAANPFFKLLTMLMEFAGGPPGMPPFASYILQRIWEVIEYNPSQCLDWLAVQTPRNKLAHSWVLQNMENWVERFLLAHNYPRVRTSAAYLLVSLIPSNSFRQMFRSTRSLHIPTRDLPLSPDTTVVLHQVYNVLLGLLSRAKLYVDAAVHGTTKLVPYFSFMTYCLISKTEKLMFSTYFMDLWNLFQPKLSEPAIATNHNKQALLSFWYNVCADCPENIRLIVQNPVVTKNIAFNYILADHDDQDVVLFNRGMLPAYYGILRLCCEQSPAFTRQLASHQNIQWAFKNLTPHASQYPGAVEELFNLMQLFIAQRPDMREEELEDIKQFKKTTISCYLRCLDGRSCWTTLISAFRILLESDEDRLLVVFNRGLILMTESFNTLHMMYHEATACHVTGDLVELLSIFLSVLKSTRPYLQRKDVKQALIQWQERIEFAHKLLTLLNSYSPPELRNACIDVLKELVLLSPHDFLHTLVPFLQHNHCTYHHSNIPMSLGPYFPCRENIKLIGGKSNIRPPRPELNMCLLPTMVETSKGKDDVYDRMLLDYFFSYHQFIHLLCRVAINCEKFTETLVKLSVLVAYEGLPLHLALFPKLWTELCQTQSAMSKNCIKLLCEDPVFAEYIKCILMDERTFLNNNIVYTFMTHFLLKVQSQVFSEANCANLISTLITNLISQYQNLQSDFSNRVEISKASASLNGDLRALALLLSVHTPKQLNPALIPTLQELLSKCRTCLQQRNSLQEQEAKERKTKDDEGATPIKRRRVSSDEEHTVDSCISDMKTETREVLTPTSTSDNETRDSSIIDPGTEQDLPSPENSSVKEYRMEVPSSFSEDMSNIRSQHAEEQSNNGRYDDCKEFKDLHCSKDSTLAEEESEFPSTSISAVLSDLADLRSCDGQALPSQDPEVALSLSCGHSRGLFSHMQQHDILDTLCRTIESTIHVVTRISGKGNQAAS
In short: (§1)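 Average log2 ratios of fragment over vehicle were obtained by unpaired t-test from global-median-normalised Spectronaut label-free quantities. Proteins with ≥2 unique peptides were included. HEK293T lysate (495 µg per sample) was treated in triplicate with fragment at 200 µM or vehicle for 3 h, then with Biotin-Ahx-Ub-VS at 0.5 µM final for 1 h, and labelled DUBs were NeutrAvidin-enriched and run by diaPASEF LC-MS/MS.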

USP36 = target: T1, USP36 (UniProt Q9P275)
T1 sequence (whole entry): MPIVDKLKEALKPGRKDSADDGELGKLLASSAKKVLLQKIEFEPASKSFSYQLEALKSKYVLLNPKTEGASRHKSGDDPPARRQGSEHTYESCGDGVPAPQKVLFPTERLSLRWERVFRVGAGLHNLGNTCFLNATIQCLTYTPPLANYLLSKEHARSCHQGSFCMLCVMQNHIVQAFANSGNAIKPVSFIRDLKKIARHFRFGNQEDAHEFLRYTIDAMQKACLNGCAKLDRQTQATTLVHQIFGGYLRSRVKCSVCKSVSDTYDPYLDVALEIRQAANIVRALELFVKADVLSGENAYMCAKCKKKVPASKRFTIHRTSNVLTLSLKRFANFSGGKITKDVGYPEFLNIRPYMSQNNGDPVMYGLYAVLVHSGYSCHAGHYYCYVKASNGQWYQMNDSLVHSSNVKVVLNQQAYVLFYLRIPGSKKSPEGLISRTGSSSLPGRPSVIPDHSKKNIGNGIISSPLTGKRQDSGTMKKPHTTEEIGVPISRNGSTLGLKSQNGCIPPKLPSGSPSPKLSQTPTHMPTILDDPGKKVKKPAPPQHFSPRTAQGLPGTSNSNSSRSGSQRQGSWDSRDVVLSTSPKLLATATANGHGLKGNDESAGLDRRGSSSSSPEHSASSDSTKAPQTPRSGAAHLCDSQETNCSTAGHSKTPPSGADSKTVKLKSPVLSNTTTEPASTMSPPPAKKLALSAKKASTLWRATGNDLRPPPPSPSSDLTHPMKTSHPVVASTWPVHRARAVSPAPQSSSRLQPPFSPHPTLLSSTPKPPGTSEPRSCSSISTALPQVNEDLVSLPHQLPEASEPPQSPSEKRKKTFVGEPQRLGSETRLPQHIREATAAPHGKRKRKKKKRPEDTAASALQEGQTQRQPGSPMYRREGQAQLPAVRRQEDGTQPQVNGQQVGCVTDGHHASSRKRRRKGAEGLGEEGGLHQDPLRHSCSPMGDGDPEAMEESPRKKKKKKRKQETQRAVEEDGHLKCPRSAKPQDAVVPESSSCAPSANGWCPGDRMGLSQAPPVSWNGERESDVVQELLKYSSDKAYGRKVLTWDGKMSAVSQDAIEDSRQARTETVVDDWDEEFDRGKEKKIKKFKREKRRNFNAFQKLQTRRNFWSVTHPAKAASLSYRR
In short: as §1

USP38 = target: T2, USP38 (UniProt Q8NB14)
T2 sequence (whole entry): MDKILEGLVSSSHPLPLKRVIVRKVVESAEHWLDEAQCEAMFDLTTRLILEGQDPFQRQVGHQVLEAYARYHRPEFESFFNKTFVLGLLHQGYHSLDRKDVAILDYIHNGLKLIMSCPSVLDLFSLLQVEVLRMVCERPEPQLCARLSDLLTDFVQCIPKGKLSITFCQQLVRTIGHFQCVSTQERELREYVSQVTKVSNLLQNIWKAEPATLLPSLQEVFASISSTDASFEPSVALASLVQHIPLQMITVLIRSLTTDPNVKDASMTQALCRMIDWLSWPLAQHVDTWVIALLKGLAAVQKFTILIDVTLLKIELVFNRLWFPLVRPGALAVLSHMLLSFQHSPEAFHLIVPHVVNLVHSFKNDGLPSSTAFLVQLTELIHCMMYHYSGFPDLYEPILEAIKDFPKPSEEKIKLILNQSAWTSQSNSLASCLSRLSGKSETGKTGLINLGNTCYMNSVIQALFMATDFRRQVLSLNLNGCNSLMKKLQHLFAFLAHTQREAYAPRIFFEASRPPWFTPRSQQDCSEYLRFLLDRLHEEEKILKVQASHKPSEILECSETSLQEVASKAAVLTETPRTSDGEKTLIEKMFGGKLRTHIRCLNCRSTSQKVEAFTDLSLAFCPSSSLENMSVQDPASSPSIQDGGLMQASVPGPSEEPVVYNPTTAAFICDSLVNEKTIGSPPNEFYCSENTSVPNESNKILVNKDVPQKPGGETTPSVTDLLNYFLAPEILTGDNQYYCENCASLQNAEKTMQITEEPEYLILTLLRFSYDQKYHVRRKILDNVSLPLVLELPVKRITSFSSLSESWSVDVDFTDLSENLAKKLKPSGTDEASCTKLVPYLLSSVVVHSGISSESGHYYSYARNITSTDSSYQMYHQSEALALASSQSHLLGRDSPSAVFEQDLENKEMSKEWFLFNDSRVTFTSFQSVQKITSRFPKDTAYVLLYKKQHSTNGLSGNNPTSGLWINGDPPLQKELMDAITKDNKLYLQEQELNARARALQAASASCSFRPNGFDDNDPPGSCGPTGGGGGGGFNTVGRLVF
In short: as §1

USP39 = target: T3, USP39 (UniProt Q53GS9)
T3 sequence (whole entry): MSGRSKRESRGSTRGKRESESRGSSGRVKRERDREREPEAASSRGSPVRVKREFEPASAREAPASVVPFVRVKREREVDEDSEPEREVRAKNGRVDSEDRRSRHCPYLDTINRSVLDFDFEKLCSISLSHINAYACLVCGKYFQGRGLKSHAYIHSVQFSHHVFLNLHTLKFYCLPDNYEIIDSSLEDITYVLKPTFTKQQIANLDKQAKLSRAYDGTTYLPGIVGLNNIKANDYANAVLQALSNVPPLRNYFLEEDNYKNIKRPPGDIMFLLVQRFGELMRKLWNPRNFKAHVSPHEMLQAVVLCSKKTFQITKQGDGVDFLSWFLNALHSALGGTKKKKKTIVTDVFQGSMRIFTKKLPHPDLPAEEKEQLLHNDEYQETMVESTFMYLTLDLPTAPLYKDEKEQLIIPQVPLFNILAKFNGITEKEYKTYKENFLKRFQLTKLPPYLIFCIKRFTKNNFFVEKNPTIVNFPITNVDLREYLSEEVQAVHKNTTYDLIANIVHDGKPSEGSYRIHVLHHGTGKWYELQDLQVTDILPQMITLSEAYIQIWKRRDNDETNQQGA
In short: as §1

USP4 = target: T4, USP4 (UniProt Q13107)
T4 sequence (whole entry): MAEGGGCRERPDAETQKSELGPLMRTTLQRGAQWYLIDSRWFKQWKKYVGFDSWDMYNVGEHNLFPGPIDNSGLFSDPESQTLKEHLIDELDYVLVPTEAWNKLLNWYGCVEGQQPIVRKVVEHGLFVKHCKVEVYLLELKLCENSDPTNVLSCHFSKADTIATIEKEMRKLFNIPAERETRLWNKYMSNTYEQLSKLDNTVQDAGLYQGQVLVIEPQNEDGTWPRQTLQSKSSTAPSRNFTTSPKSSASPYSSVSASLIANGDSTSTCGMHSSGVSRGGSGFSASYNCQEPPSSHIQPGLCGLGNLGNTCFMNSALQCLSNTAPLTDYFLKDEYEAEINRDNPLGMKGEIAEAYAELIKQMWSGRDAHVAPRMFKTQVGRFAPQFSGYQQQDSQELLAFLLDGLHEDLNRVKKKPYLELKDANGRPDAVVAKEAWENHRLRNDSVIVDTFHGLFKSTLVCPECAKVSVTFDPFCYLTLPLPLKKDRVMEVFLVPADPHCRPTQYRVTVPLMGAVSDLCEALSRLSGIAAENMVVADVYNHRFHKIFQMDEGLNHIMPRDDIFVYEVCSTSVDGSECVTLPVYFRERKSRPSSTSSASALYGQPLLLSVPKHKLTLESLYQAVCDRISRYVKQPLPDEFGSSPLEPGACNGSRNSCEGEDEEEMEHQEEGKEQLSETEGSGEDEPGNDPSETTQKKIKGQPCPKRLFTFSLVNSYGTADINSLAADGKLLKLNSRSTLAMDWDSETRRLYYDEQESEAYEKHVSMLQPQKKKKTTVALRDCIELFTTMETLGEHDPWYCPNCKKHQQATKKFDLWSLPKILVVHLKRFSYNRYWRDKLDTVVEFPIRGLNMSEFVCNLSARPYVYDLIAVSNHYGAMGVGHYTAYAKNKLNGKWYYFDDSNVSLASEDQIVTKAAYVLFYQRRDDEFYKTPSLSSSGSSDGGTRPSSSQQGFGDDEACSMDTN
In short: as §1

Measured: log2 ratio of Biotin-Ahx-Ub-VS probe labelling

O=C(CN1CCN(C(=O)CCl)CC1)Nc1cccc(F)c1
inactive: USP34 -0.112 | USP36 0.0501 | USP38 -0.114 | USP39 -0.288 | USP4 -0.0247
